A selection: hits, their analogues and other compounds. The true share with any hit is near 19%.
HT1080 IDH1KD tx = kills HT-1080 cells with IDH1 knockdown. HT-1080 IDH1 knockdown viability, ATP luminescence, 48 h. Potency, µM (titrated, usually from 46.1 µM), inactives show at the top dose activity, negative = toxicity, most hits filed as cytotoxic. hit rate 2% among 360,000;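 further: potency means the concentration at half of the fitted maximal effect; 0% = DMSO wells and -100% = cell-free medium wells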
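CellTiter-Glo luminescence after 48 h compound exposure at 37 degrees C of IDH1-knockdown HT-1080 cells in 5% FBS RPMI. %Activity scaled between DMSO wells and cell-free media wells, with curves fitted and assigned curve classes.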
DT40 TDP1 CPT = growth inhibition of DT40 Tdp1-/-;hTDP1 cells with camptothecin (screen for TDP1 inhibitors); chicken DT40 Tdp1-/-;hTDP1 cells + 20 nM CPT, ATP luminescence, 48 h; Potency, µM (series often up to 46.2 µM), inactives show at the highest dose activity change, negative = growth inhibition, usual class: inhibitors; hit rate 12% among 420,000; AID 686979; further: potency means the concentration at half of the fitted maximal effect; nearly all actives have a fitted effect of over 55% in size
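Chicken DT40 Tdp1-/- cells stably complemented with human TDP1 were seeded at 400 cells/well in medium containing 20 nM camptothecin, exposed to pin-transferred compounds, and grown at 37 °C for at least 48 hr. Viability was read as ATP luminescence.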
DT40 TDP1 no CPT = qHTS for Inhibitors of human tyrosyl-DNA phosphodiesterase 1 (TDP1): qHTS in cells in absence of CPT | DT40 Tdp1-/- hTDP1 cells, no CPT, ATP luminescence, 48 h | Potency, µM (doses to about 46.2 µM), for inactives: at the highest dose activity change, negative = growth inhibition, actives largely listed as inhibitors | hit rate 15% among 420,000 | AID 686978, 2013; further: potency means the concentration at half of the fitted maximal effect; nearly all actives have a fitted effect of over 55% in size
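A cellular qHTS used chicken DT40 cells lacking endogenous Tdp1 but carrying stably transfected human TDP1. Compounds were applied without camptothecin, and cell growth kinetics were judged by ATP-dependent luminescence after ≥48 hr.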
HT1080NT lethal = kills 2HG-producing HT-1080-NT fibrosarcoma cells; hit rate 1.6% among 360,000; Potency, µM (doses to about 46.1 µM), inactives show at the top dose activity, negative = less viability, actives largely listed as cytotoxic; HT-1080-NT fibrosarcoma viability, CellTiter-Glo ATP luminescence, 48 h; AID 686970;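 further: NT is the 2HG producing partner of a matched IDH1 knockdown line; potency means the concentration at half of the fitted maximal effect; 0% = DMSO-treated cells and -100% = media-only wells without cells; nearly all actives have a fitted effect of over 55% in size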
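Viability by CellTiter-Glo luminescence after 48 h compound exposure at 37C of HT-1080-NT cells (750/well, RPMI, 5% FBS). % activity scaled between DMSO wells and medium-only wells, then curve-fitted and categorized by curve class.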
IL-1B inflam inh = inhibitors of inflammasome signaling (IL-1 beta secretion); AID 743279; THP-1 LPS/ATP IL-1B secretion, AlphaLISA, 16 h; hits give low values; hit rate 4.7% among 360,000; activity change, % at 57.5 µM; in the data active means activity change below about -50%; inconclusive means mostly about -30% to -49%
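THP-1 cells pretreated 1 hr with compounds (up to 57.5 uM final), then stimulated with LPS (250 ng/mL final) plus ATP (1.25 mM final); secreted IL-1B measured by AlphaLISA after 16 hr, decreased signal indicating inhibition.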
Numbers without * were called inactive; ? = inconclusive; . = not tested or not shown; [ ] = remark or other dose. Unless noted, the call rests on the fitted dose curve; in most records, active means well fitted curve in the direction sought with a large enough effect; inconclusive means small, poorly fitted or top-dose-only effect, or another doubt; inactive means no such curve, though single readings can be large; an effect the other way counts as inactive or inconclusive. Unless noted, on the % scale 0 is the no-effect control and ±100 the full control effect.

SMILES	HT1080 IDH1KD tx	DT40 TDP1 CPT	DT40 TDP1 no CPT	HT1080NT lethal	IL-1B inflam inh
O=C(CN(c1ccc(Br)cc1)S(=O)(=O)c1ccc(Cl)c([N+](=O)[O-])c1)NCC1CCCO1 (configuration not stated)	?	16µM*	?	?	-98*
COCCNC(=O)CN1C(=O)c2cccnc2Oc2ccc(Cl)cc21	.	-1%	-11%	.	.
N=c1scc(-c2ccccc2)n1/N=C/c1ccco1	13%	-6%	?	12%	?
CCOc1ccccc1OC(C)C(=O)Nc1ccc(S(=O)(=O)N2CCCC2)cc1 (configuration not stated)	1%	?	?	5%	0
CC(C)c1onc(C(=O)Nc2ccc3c(c2)OCO3)c1[N+](=O)[O-]	0%	?	18µM*	-4%	-21
CN(C(=O)c1ccccc1C(=O)OCC(=O)NCc1cccs1)C1CCCCC1	0%	3%	-15%	-5%	-18
Cc1cc(O)c(C(C)C)cc1N=Nc1ccccc1C(=O)O	?	-11%	?	?	19
CCOC(=O)[C@]12CCC=C1N(CCC1=CCCCC1)C(=O)[C@H](CC(=O)NCc1ccc(OC)c(OC)c1)C2	9%	?	-29%	14%	-7
COc1ccccc1-c1nc(S(=O)(=O)c2ccc(Cl)cc2)c(N2CCCCCC2)o1	.	16µM*	16µM*	.	.
CN(C)c1ccc(C(=O)/C=C/c2ccc(Br)cc2)cc1	-3%	-19%	?	0%	-23
COC(=O)c1ccc2nc(-c3ccc(F)cc3)c(Cc3ccsc3)n2c1	11%	?	18µM*	12%	25
Nc1nc2ccc(S(=O)(=O)N3CCCCC3)cc2s1	1%	8.2µM*	9.2µM*	0%	-106*
Cc1ccc(CCNC(=O)CSCc2ccc(F)cc2)cc1	-2%	11%	4%	2%	-12
Cc1ccc(C(=O)Nc2nc(COc3ccccc3)cs2)s1	?	?	?	?	-87*
CC(=O)Nc1nc2cc3c(cc2s1)OCCO3	-2%	?	23µM*	2%	?
CCNC(=O)C1(C)CCCN(Cc2csc(-c3ccccc3)n2)C1 (configuration not stated)	?	?	?	?	16
CCCCCn1nc(C(=O)OCC(=O)c2c(N)n(C)c(=O)n(C)c2=O)c2ccccc2c1=O	0%	?	21µM*	1%	-53*
COc1ccc(-c2ccc(C(=O)NC3CCCCC3)c3occc23)c(C)c1	?	21µM*	18µM*	?	-28
COc1ccc(CN2C(=O)CSCC2=O)cc1OC	9%	2%	4%	8%	4
CCOC(=O)c1sc2ncnc(NCc3ccco3)c2c1C	-4%	18µM*	?	-3%	10
COc1ccc(C2C(C#N)=C(SC)NC3=C2C(=O)CC(C)(C)C3)cc1 (configuration not stated)	-13%	6.5µM*	8.2µM*	-8%	-15
Cc1cccc(C)c1NC(=O)c1sc(-n2nc(C)c(Cc3ccc4c(c3)OCO4)c2C)nc1C	.	-11%	-21%	.	.
COC(=O)c1[nH]c2ccc(F)cc2c1NS(=O)(=O)c1ccc(OC)cc1	?	3.3µM*	3.3µM*	5.2µM*	41
CC1(C)CC(=O)N(c2cccc(C(F)(F)F)c2)C(=O)C1	0%	?	10%	-25%	8
COc1ccc(NC(=O)c2ccco2)cc1NC(=O)c1cc(Br)ccc1Cl	.	-28%	21µM*	.	.
SMILES	HT1080 IDH1KD tx	DT40 TDP1 CPT	DT40 TDP1 no CPT	HT1080NT lethal	IL-1B inflam inh
CC1(C)C(=O)NCCN1C(=O)CSc1nccc(-c2ccc(Br)cc2)n1	?	?	16µM*	?	-1
Cc1ccc2oc(C(=O)N(Cc3ccccc3)C3CCS(=O)(=O)C3)c(C)c2c1 (configuration not stated)	-3%	?	-28%	-6%	11
Clc1ccc(CSc2nnc(-c3sccc3-n3cccc3)o2)cc1	-4%	-5%	?	-10%	-14
CCOC(=O)c1cnc2c(c(C)nn2C)c1Oc1ccc(Cl)cc1	-27%	16µM*	?	-22%	28
N/C(=N\N=C\c1ccnc2ccccc12)SC1CC(=O)N(c2ccc(Br)cc2)C1=O (configuration not stated)	-1%	?	15µM*	-13%	0
COc1ccc([C@H]2C[C@@H](n3cc(C4CC4)nn3)[C@H](O)CN2CC2CCCCC2)cc1	?	?	21µM*	?	-55*
N#CC1=C(N)C(C#N)(C#N)[C@H](c2ccncc2)[C@H]2CC3(CC=C12)OCCO3	-4%	?	-17%	-3%	7
COc1ccc(OC)c(-c2nc(C(=O)NC3CCN(Cc4ccccc4)CC3)cc3c2[nH]c2ccccc23)c1	?	10µM*	12µM*	?	-15
COc1ccc(-c2c(-c3cc(OC)cc(OC)c3)n(C)c3ccc(-c4ccc5c(c4)OCCO5)cc23)cc1	5%	-25%	?	7%	5
O=C(CC1C(=O)NCCN1Cc1ccc(F)cc1)NCCOc1cccnc1 (configuration not stated)	12%	5%	3%	15%	2
O=C(O)CCC(=O)Nc1ccc(/C=C/C(=O)C2CC2)cc1	30%	-7%	-5%	6%	18
O=C(N/N=C/c1ccc(O)c(O)c1)c1cccc(S(=O)(=O)N2CCCC2)c1	-17%	-24%	?	1%	6
CCn1cc(CCC(=O)NCCN2CCOCC2)c2ccccc21	4%	-4%	8%	-4%	25
COC(=O)Nc1nc(C)c(C(=O)c2ccccc2)s1	?	8.2µM*	12µM*	?	26
Nc1nc(=S)c2ncn(C3OC(CO)CC3O)c2[nH]1 (configuration not stated)	?	-18%	12µM*	-19%	49
O=C(COC(=O)c1cc(S(=O)(=O)N2CCCCC2)ccc1N1CCOCC1)NCCc1ccc(F)cc1	2%	-22%	10µM*	-2%	-4
COc1ccccc1N1CCN(c2nc(CNC(=O)c3ccccc3F)nc3ccccc23)CC1	.	?	8.2µM*	.	.

From PubChem BioAssay
